From PubChem BioAssay
A selection: hits, their analogues and other compounds. The true share with any hit is near 4.8%.
hcDAF12 agonist – H. contortus DAF-12 activation, primary screen; 370,000 tested, 1.4% active; HEK293 hcDAF-12 lit1-tk-luc reporter, luminescence; 0% DMSO, 100% Δ7-dafachronic acid; activation, % at 6.8 µM;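 active = activation above the mean of all tested compounds plus 3 SD, cut at about 5.5% in these data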
ssDAF-12 act – S. stercoralis DAF-12 activation, primary screen; HEK293 ssDAF-12/GRIP1 lit1-tk-luc reporter, luminescence; % of 3 µM dafachronic acid response; activation, % at 6.8 µM; AID 652126; 370,000 tested, 1% active;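 active = activation above the mean over all tested compounds plus 3 SD, cut at about 0.9% in these data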
hgDAF12 agonist – agonists of H. glycines DAF-12 nuclear receptor. AID 687014. activation, % at 6.8 µM. 370,000 tested, 1.8% active. HEK293 GAL4-hgDAF12 UAS-luciferase reporter, agonist luminescence; normalized to butyrate control;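 active = activation above a cutoff set at the mean of all screened compounds plus 3 SD, cut at about 10% in these data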
DAX1 inh-1 – inhibitors of DAX1 repression of SF-1 activated StAR promoter; HEK293T StAR-luciferase reporter, SF-1/DAX-1 repression relief; inhibition, % at 6.8 µM; 370,000 tested, 1.1% active; AID 652010;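 active = inhibition above the mean over all tested compounds plus 3 SD, cut at about 3.6% in these data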;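 note: higher inhibition means more luminescence from relief of DAX-1 repression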
DAX1 inh-2 – inhibitors of human orphan nuclear receptor DAX1 (NR0B1); P51843; HEK293 Gal4-DAX1 luciferase reporter, luminescence; inhibition, % at 6.75 µM; 340,000 tested, 0.99% active;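 active = inhibition above the mean over all tested compounds plus 3 SD, cut at about 4.2% in these data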;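 note: inhibition shows as a rise in luminescence from relieved DAX1 repression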
Target sequence (P51843 207-470 limits assumed): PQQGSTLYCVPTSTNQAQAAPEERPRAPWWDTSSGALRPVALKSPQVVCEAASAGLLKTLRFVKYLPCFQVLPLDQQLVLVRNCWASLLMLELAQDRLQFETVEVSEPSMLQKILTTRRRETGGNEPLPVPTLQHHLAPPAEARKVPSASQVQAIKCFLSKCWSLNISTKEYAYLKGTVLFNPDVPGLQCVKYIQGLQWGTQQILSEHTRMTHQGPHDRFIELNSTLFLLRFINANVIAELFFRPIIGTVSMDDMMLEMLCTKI
Rev-erbA mod – modulates human Rev-erb alpha binding to DNA; Rev-erbα–FITC-DNA binding, fluorescence polarization, 90 min; P20393; activity, % at 10 µM; 370,000 tested, 0.79% active;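 active = activity above about 14%, limit read from the data; passing the limit was not always enough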
DAX1 conf – NR0B1 (human) inhibition, confirmation; inhibition, % at 6.8 µM; AID 652134; shares compounds with DAX1 inh-1; 2,400 tested, 87% active; HEK293T StAR-promoter luciferase reporter, SF-1/DAX-1 repression;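 active = inhibition above the average of every tested compound plus 3 SD, cut at about 3.8% in these data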;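 note: active compounds raise luminescence by relieving repression of the StAR reporter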
Target sequence (P51843 whole entry, looked up): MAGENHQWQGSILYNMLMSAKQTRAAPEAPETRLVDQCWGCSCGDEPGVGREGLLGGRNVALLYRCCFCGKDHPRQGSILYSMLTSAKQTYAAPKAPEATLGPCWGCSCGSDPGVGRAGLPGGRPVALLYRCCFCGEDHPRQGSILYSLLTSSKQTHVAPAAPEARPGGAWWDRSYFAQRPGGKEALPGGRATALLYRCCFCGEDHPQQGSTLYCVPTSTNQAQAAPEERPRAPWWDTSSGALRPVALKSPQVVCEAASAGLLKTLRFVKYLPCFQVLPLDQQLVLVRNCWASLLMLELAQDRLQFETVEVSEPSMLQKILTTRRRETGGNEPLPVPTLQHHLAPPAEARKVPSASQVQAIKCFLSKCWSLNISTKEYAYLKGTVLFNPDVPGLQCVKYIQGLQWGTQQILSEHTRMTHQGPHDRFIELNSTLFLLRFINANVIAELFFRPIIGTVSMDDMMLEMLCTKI
SF1 AF2mut Luc – counter-screen for DAX1 inhibitors: nonselective inhibitors with SF-1 AF2 mutant. shares compounds with DAX1 inh-1. HEK293 StAR-luciferase, luminescence. inhibition, % at 6.8 µM. 2,400 tested, 78% active. AID 652136;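 active = inhibition above the mean of all tested compounds plus 3 SD, cut at about 3% in these data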
LXRb hcDAF ctr – counter-screen for hcDAF-12 agonists: agonists of human LXR-beta. shares compounds with hcDAF12 agonist. HEK293 Gal4-LXR tk-luc reporter, luminescence, 24 h; normalized: DMSO 0%, positive control 100%. activation, % at 6.8 µM. 3,400 tested, under 10 active. AID 743027;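 active = mean percent activation of the reporter above a cutoff set as the average over tested compounds plus their standard deviation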
hcDAF12 conf – confirmation of H. contortus DAF-12 agonists; shares compounds with hcDAF12 agonist; HEK293 hcDAF-12 lit1-tk-luc reporter, luminescence; % of Δ7-dafachronic acid response; activation, % at 6.8 µM; 3,400 tested, 61% active; AID 743032;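 active = mean activation across triplicate tests above the threshold derived from the earlier primary screen, cut at about 5.5% in these data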
hgDAF12 conf – confirmation of H. glycines DAF-12 agonists. activation, % at 6.8 µM. AID 743050. HEK293 GAL4-hgDAF12 luciferase reporter, agonist mode; percent of butyrate response. shares compounds with hgDAF12 agonist. 3,300 tested, 80% active;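 active = mean activation over triplicate wells above the hit cutoff derived from the earlier primary screen, cut at about 11% in these data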
LXR ag 2 – activates human LXR-beta, counter-screen for DAF-12 agonists; activation, % at 6.8 µM; HEK293 Gal4-LXR luciferase reporter, 24 h; shares compounds with hgDAF12 agonist; 3,300 tested, under 10 active;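 active = mean activation of the triplicate above a set limit carried over from the primary screen, none filed active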
Hits are given with their value; . = inactive; / = not tested or not shown.

SMILES	hcDAF12 agonist	ssDAF-12 act	hgDAF12 agonist	DAX1 inh-1	DAX1 inh-2	Rev-erbA mod	DAX1 conf	SF1 AF2mut Luc	hgDAF12 conf	LXR ag 2	others
Cc1nc(NC(=O)c2ccccc2O)sc1C	.	.	.	.	.	.	/	/	/	/
COc1ccc(-c2cc(C(=O)NCC3CCCO3)on2)cc1OC (stereo not given)	.	.	.	.	.	.	/	/	/	/
COc1ccccc1/C=C/C(=O)Nc1ccc2c(c1)CCC2	6.7	1.4	16.3	5.2	.	.	7.7	7.5	18.6	.	LXRb hcDAF ctr=.;hcDAF12 conf=6.6
Cc1nc(-c2ccccc2)sc1-c1ccnn1C	8.8	.	15.9	6.2	.	.	15.0	7.9	18.1	.	LXRb hcDAF ctr=.;hcDAF12 conf=5.8
CC1(C)CC(=O)c2c(O)cc(OCc3ccc(Br)cc3)cc2O1	.	.	14.3	4.6	.	.	12.6	8.9	.	.
CC(=O)Oc1ccc(/C=N/NC(=S)Nc2ccccc2)cc1	.	.	17.2	5.0	.	.	14.8	8.4	16.4	.
O=C(Nc1ccccc1C(=O)Nc1ccc(Br)cn1)c1ccccc1Cl	.	.	.	.	.	.	/	/	/	/
COc1ccccc1NC(=O)OC1CCC12CCCCC2 (stereo not given)	.	.	.	.	/	.	/	/	/	/
CC(=O)c1ccc(Nc2ccc(-c3ccccc3F)nn2)cc1	.	.	18.3	4.7	.	.	13.7	6.8	18.9	.
COc1ccc(C(=O)Nc2ccc3c(c2)OCCO3)cc1	5.8	1.4	15	4.7	.	.	14	5.2	15	.
Oc1cccc(Oc2ncc(C(F)(F)F)cc2Cl)c1	.	.	.	.	.	.	/	/	/	/
O=C(Nc1nc(-c2nc3ccccc3s2)cs1)C1CC1	.	.	23.0	8.8	.	.	12.7	6.4	15.5	.
Cc1nc(NC(=O)c2csc3ccccc23)sc1C	13.2	1.5	23.7	5.1	.	.	11.5	5.0	20.3	.	LXRb hcDAF ctr=.;hcDAF12 conf=9.7
Clc1ccc(C2Nc3cccc4cccc(c34)N2)cc1	.	.	.	.	.	.	/	/	/	/
Cc1nn(-c2ccccc2)c(C)c1/C=N/Nc1nc2ccccc2[nH]1	9.1	1.8	22	6.4	.	.	17	8.5	17	.	LXRb hcDAF ctr=.;hcDAF12 conf=8.9
CCc1nnc(NC(=O)c2sc3nc4c(cc3c2N)CCCCC4)s1	6.7	.	15.7	5.0	.	.	11.6	7.8	13.7	.	LXRb hcDAF ctr=.;hcDAF12 conf=6.5
Cc1ccc2occ(/C=N/NC(=O)c3ccc(Cl)cc3)c(=O)c2c1	.	.	.	.	.	.	/	/	/	/
O=C(O)c1ccc(N/N=C/C=C/c2ccccc2)cc1	.	.	15.3	6.3	.	.	10.8	5.8	15.0	.
Cc1cnc(NC(=O)COc2ccc3c(c2)CCC3)s1	6.1	1.3	25	13	.	.	14	5.3	25	.
CC1CCN(c2ncnc3c2cnn3-c2ccccc2)CC1	.	.	14.7	7.7	.	.	14.4	12.1	13.7	.
C[C@H](O)[C@@H]1C(=O)N2CCc3c([nH]c4c(-c5ccccc5)cccc34)[C@@H]2C[C@@H]1N(C)C(=O)c1cc(Cl)cc(Cl)c1	.	.	.	.	/	.	/	/	/	/
CCOC(=O)c1[nH]c2ccc(OC)cc2c1NS(=O)(=O)c1ccc(OC)cc1OC	.	.	.	.	.	.	/	/	/	/
COc1ccc(Cn2cc(CN3[C@@H](c4ccccc4)COc4cc(Br)ccc4S3(=O)=O)nn2)cc1	.	.	.	.	/	.	/	/	/	/
CC(C)c1ccc(/C=C/c2ccc(=O)n(C)n2)cc1	6.4	.	19	5.3	.	.	6.7	3.4	14	.
CCOC(=O)Nc1ccc2c(c1)[C@]1(CC(=O)N(CC(C)C)C1c1ccccc1)C(=O)N2C (stereo not given in full)	.	.	.	.	/	.	/	/	/	/
SMILES	hcDAF12 agonist	ssDAF-12 act	hgDAF12 agonist	DAX1 inh-1	DAX1 inh-2	Rev-erbA mod	DAX1 conf	SF1 AF2mut Luc	hgDAF12 conf	LXR ag 2	others
c1ccc(-c2ccc(C3=Nn4c(nnc4-c4ccccn4)SC3)cc2)cc1	.	.	.	.	/	.	/	/	/	/
CN(C)/C=C/C(=O)c1cnc(-c2ccccc2)s1	.	.	.	.	.	.	/	/	/	/
O=C(Nc1ncccc1O)c1ccc(S(=O)(=O)Nc2ccccc2)cc1	13	.	85	85	11	.	112	58	81	.	LXRb hcDAF ctr=.;hcDAF12 conf=8.0
Nc1cc2ccccc2cc1NS(=O)(=O)N1CCCCC1	.	.	.	.	/	.	/	/	/	/
CCOC(=O)C1CCN(S(=O)(=O)c2ccc(-c3ccc(=O)[nH]n3)o2)CC1	.	.	.	.	.	.	/	/	/	/
CCOc1ccc(-n2c(SCC(=O)Nc3ccc4cn[nH]c4c3)nnc2-c2ccncc2)cc1	.	.	.	.	/	.	/	/	/	/
O=[N+]([O-])c1ccccc1OCc1nc(-c2cccs2)no1	.	.	13.8	8.5	.	.	11.3	6.2	14.2	.
CC(C)C(=O)Nc1ccc(Nc2ccccc2)cc1	.	.	.	.	.	.	/	/	/	/
NNC(=O)c1cccc(COc2ccc3c(c2)CCC3)c1	.	.	22.0	4.9	.	.	14.8	5.1	21.6	.
COc1ccc(N2C(=O)c3n[nH]c(C(C)C)c3C2c2ccc(C)cc2)cc1 (stereo not given)	.	.	.	.	/	.	/	/	/	/
C[S+](C)CC[C@H](N)C(=O)O	/	/	/	/	/	.	/	/	/	/
CCOC(=O)c1cnc(SCc2ccccc2)nc1N	.	.	16.1	5.4	.	.	10.4	6.6	16.0	.
O=C(NC(=S)Nc1ccc(CN2CCOCC2)cc1)c1ccco1	.	.	.	.	.	.	/	/	/	/
Cc1ccc(NC(=O)c2ccc(CS(=O)(=O)Cc3ccccc3C)o2)cc1C	.	.	.	.	/	.	/	/	/	/
CC(C)C(=O)Nc1ccc(C=C2C=Cc3ccccc32)cc1	.	0.9	17.1	5.5	/	.	8.8	5.0	20.0	.
CC(C)c1ccc(NC(=O)c2ccccc2NC(=O)C2CC=CCC2C(=O)O)cc1 (stereo not given)	.	.	15.0	8.3	5.5	.	.	3.6	.	.
